Screening data as filed in PubChem.
Compounds with a hit are over-represented: about 2.8% of the library has one in this group of screens.
Pol iota inh: inhibitors of human DNA polymerase iota; Pol iota fluorescent replication assay, 10 min; Potency, µM (doses to about 115 µM), for the others: at the highest dose activity, negative = inhibition, most hits filed as inhibitors; 1% of 390,000 active; Q9UNA4; AID 588590; note: potency is the fitted concentration of half-maximal effect
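Fluorescent replication assay read twice, at 0 min and 10 min after adding 50 nM (final) substrate. Enzyme (10 nM) and compounds were first incubated 15 min at room temperature; enzyme-free buffer wells were negative controls.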
WRN helicase inh: blocks human WRN helicase | Q14191 | WRN helicase unwinding, fluorescent forked duplex, kinetic | Potency, µM (series often up to 114 µM), for the others: at the highest dose activity change, negative = inhibition, actives largely listed as inhibitors | 0.46% of 360,000 active | AID 651768; note: potency is the fitted concentration of half-maximal effect; % is set by controls: 0 for no effect and ±100 for the full control effect; nearly all actives have a fitted effect of over 55% in size
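Enzyme (20 nM final) and test compound sit together 15 min at room temperature before substrate addition. Substrate is a single-forked duplex oligonucleotide (100 nM) labelled with fluorophore and quencher, with 2 mM ATP; helicase unwinding raises red fluorescence, read kinetically.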
Pol beta inh: DNA polymerase beta (human) inhibition | P06746 | Pol beta primer extension/strand displacement, fluorescence kinetic | Potency, µM (top dose mostly 114 µM), inactives show at the top dose activity change, negative = inhibition, usual class: inhibitors | 1.3% of 340,000 active | AID 485314; note: potency is the fitted concentration of half-maximal effect; % is set by controls: 0 for no effect and ±100 for the full control effect
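Enzyme-only controls used 10 nM Pol beta; buffer lacking enzyme served as negative control. Compound preincubated 15 min, then 50 nM substrate added; 0 and 10 min reads at room temperature.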
POLK inh: blocks human DNA polymerase kappa activity | Q9UBT6 | purified Pol kappa, fluorescent DNA synthesis assay, 10 min | Potency, µM (doses to about 107 µM), inactives show at the highest dose activity, negative = inhibition, hits mostly inhibitors | 0.53% of 400,000 active | AID 588579; note: potency is the fitted concentration of half-maximal effect; % is set by controls: 0 for no effect and ±100 for the full control effect
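Activity was followed as the change in fluorescence between reads at 0 and 10 min after starting the reaction with 50 nM substrate. Beforehand, 10 nM polymerase had been preincubated with compound for 15 min at room temperature.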
PI5P4Ka inh: inhibitors of human PI5P4K alpha | P48426 | PI5P4Kalpha enzyme, ADP-Glo luminescence, 60 min; stronger effect = lower value | max response, % | 1.2% of 330,000 active; active = max response of -50% or lower; inconclusive = between -30% and -50%; inactive = -30% or higher; note: value at the top dose of about 77 µM; % is set by controls: 0 for no effect and ±100 for the full control effect
Target sequence (P48426 whole entry, looked up): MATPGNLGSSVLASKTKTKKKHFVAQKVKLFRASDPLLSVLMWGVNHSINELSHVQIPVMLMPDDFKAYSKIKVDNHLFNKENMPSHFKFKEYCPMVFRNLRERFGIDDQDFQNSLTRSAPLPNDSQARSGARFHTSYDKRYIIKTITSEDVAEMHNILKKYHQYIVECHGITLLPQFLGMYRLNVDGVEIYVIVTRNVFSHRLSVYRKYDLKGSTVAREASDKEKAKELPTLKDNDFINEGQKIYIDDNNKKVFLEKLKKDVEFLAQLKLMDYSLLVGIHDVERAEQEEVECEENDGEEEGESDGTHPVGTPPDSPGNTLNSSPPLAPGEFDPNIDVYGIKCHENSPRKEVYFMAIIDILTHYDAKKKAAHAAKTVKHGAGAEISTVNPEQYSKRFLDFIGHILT
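Quantitative HTS of the MLSMR library against PI5P4Kalpha with substrate. ATP added last at 5 microM final; room temperature, 60 minutes. Remaining ATP depleted, ADP converted and read as luminescence.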
Pol eta inh: blocks human DNA polymerase eta activity | Q9Y253 | 1.2% of 390,000 active | Potency, µM (highest dose often 114 µM), for inactives: top-dose activity change, negative = inhibition, most hits filed as inhibitors | recombinant Pol eta, fluorescent DNA replication assay | AID 588591; note: potency is the fitted concentration of half-maximal effect; % is set by controls: 0 for no effect and ±100 for the full control effect
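Fluorescent replication assay: 50 nM final substrate added after a 15 min room-temperature compound preincubation with 10 nM enzyme. Signal taken at 0 min and again at 10 min.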
Active calls of the source: *; ? = inconclusive; . = no result shown; ! = not active in a repeat; [ ] = dose if it differs, or a comment. Unless noted, calls come from the whole dose curve; as a rule, active = well fitted curve in the direction sought with a large enough effect; inconclusive = small, poorly fitted or top-dose-only effect, or another doubt; inactive = no such curve, though single readings can be large; an effect the other way counts as inactive or inconclusive.

SMILES | Pol iota inh | WRN helicase inh | Pol beta inh | POLK inh | PI5P4Ka inh | Pol eta inh
Cn1c(=O)[nH]c(=O)c2c1nc(Br)n2Cc1ccc(Cl)cc1 | . | -1% | . | . | -18 | -6%
Cc1ccc(O)c(N=CC2=C(O)c3ccccc3C2=O)c1 | ? | -11%[11.6 µM] | ? | -25% | ? | 18µM*
C=CCn1c(SCc2c(C)noc2C)nc2cc(C(=O)O)ccc2c1=O | 22% | 1% | -2% | -4% | . | -17%
COc1cc(/C=C/C(=O)c2c(O)cc(C)oc2=O)cc(OC)c1O | ? | -16% | 0% | -13%[60.1 µM] | 2 | ?
NC(=O)C1CCN(CC(=O)Nc2nccs2)CC1 | 89µM* | -7%[11.6 µM] | -3% | -10% | 0 | -9%
Cc1ccc(C(=O)Nc2ccc(S(=O)(=O)O)c3cc(S(=O)(=O)O)cc(S(=O)(=O)O)c23)cc1NC(=O)c1cccc(NC(=O)Nc2cccc(C(=O)Nc3cc(C(=O)Nc4ccc(S(=O)(=O)O)c5cc(S(=O)(=O)O)cc(S(=O)(=O)O)c45)ccc3C)c2)c1 | 1.4µM* | . | 0.89µM* | 0.032µM*! | . | 0.22µM*
CCC(=O)[C@@]1(C)[C@H](C)C[C@@H]2[C@@H]3CCC4=CC(=O)C=C[C@@]4(C)[C@H]3[C@H](O)C[C@]21C | . | . | . | -8%[19.4 µM] | . | .
CC1(C)CC(=O)C(C(C2=C(O)CC(C)(C)CC2=O)c2ccc(Br)s2)C(=O)C1 (centres undefined) | ? | 22µM* | -1% | -3% | -80* | -3%
Cc1ccn2c(=O)cc(COc3ccc(NC(=O)C(C)(C)C)cc3)nc2c1 | ? | . | -30% | -1%[60.1 µM] | . | -13%
Cc1cc(C(=O)COC(=O)c2ccc(O)cc2)c(C)n1CC1CCCO1 (centres undefined) | 89µM* | 3%[11.6 µM] | 29% | ? | 4 | -24%
COC(=O)c1ccc(NC(=O)CSc2nc(C)cc(C)c2C(=O)Nc2ccccc2)cc1 | -19% | . | -9% | -18% | . | 4%
CCc1cccc(NC(=O)CN2Cc3ccccc3C2=O)c1 | -6% | . | 9% | 2% | . | -11%
Cc1ccc(NC(=O)CN(C)S(=O)(=O)c2ccc3c(c2)n(C)c(=O)c(=O)n3C)cc1F | 18% | . | -12% | -1% | . | -12%
N#Cc1ccc(N=c2ssnc2Cl)cc1 | ? | 40µM*! | 17% | -2% | -91* | -9%
CCN1C(=O)S/C(=C/c2c(OCc3ccc(C(=O)O)cc3)ccc3ccccc23)C1=O | -2% | -17% | 50µM* | -6% | 6 | -14%
Clc1ccc(CSc2nnc(-c3cccnc3)n2Cc2ccco2)c(Cl)c1 | -7% | -9% | 50µM* | -23% | ? | ?
COc1cc(/C=N/NC(=O)c2ccc(CSc3nc4ccccc4[nH]3)cc2)cc(OC)c1OC | ? | -20%[57.1 µM] | 10µM* | ? | -6 | ?
COc1ccccc1NS(=O)(=O)c1cccc(C(=O)N/N=C/c2ccc(OCC(=O)O)cc2)c1 | -3% | -8% | -27% | 2% | -3 | -15%
O=c1c(CCc2ccccc2)nc2cnc(Oc3ccccc3)nc2n1C[C@H]1CCCO1 | . | . | . | -9%[60.1 µM] | . | .
Cc1nn(Cc2ccc(Cl)cc2)c(C)c1NC(=O)CCCn1nc([N+](=O)[O-])c(Cl)c1C | 11% | -1% | 89µM* | -17% | 6 | 0%
O=C(C[n+]1ccc(C(=O)N/N=C/c2ccc(Br)cc2)cc1)c1ccccc1 | 16% | -1% | -1% | 1% | -7 | ?
COc1cc(C=C2C(=O)c3ccccc3C2=O)ccc1O | ? | -7% | -3% | -19% | ? | -4%
Cn1c(=O)[nH]c(Nc2ccccc2)c([N+](=O)[O-])c1=O | 8% | -3% | 0% | -4% | -58* | -20%
NS(=O)(=O)c1cccc2c1c([N+](=O)[O-])cc1[nH]c(=O)c(=O)[nH]c12 | . | . | . | 21µM* | . | .
Cc1c(Br)c(O)c(Br)c(O)c1/C=N/n1c(-c2ccccc2)n[nH]c1=S | 7.9µM* | 45µM* | 50µM* | 35µM* | -83* | 3.2µM*
SMILES | Pol iota inh | WRN helicase inh | Pol beta inh | POLK inh | PI5P4Ka inh | Pol eta inh
COc1ccc(OC)c(C2Nc3c(Cl)ccc(C(=O)O)c3C3C=CCC32)c1 (centres undefined) | 53% | ? | 1% | -13% | -8 | -8%
COc1cc(-c2oc3cc(O)cc(O)c3c(=O)c2OC[C@@H]2OC(O[C@@H]3O[C@@H](C)[C@H](O)[C@@H](O)[C@H]3O)[C@@H](O)[C@H](O)[C@@H]2O)ccc1O (some centres undefined) | . | . | . | 11%[60.1 µM] | . | .
S=c1[nH]nc(NC2CCCCC2)s1 | . | 13% | . | . | -70* | 4%
Clc1ccc(N=c2ssnc2Cl)cc1 | ? | 79µM* | 16% | -4% | . | -16%
CCOc1cc(C2CC(=O)N3CN(C4CCCCC4)CSC3=C2C#N)ccc1O (centres undefined) | 35µM* | 6% | -17% | -29% | -60* | -13%
COc1cc(CCC(=O)OCC(=O)Nc2ncc(Cl)cc2Cl)cc(OC)c1OC | ? | -13%[57.1 µM] | 79µM* | -26% | ? | 11µM*
O=C(Cc1cc(=O)[nH][nH]1)N/N=C/c1ccccc1Cl | -10% | -22% | 17% | -20% | -16 | -4%
Cc1ccc(Cl)cc1NC(=O)Cn1ncc2c(C)n(Cc3ccccc3F)c(C)c2c1=O | ? | . | 13µM* | -32% | . | ?
Cc1ccc(NC(=O)COC(=O)/C=C/c2ccc(Br)o2)cc1S(=O)(=O)N(C)C | 45µM* | -6%[11.6 µM] | -25% | ? | -8 | 5%
COc1c2c(c(CCC(=O)O)c3c1C=CC(C)(C)O3)OC(C)(C)C=C2 | ? | -16% | . | -29% | 1 | 18µM*
O=C(CN1C(=O)c2ccccc2C1=O)Nc1ccccc1 | -7% | -2% | 28% | -13% | 0 | -8%
O=C1S/C(=C\C=C\c2ccco2)C(=O)N1c1ccccc1 | 13µM* | -25% | 32µM* | 45µM* | -50* | 45µM*
CC1CCN(C(=O)CSc2nc3ncccc3[nH]2)CC1 | 13% | 4% | 0% | -8% | -4 | 5%
Cc1ccc(CN2CC(C(=O)Nc3nnc(SCc4c(Cl)cccc4Cl)s3)CC2=O)cc1 (centres undefined) | ? | ? | 13µM* | -25% | -2 | ?
O=C(OCc1nc2ccsc2c(=O)[nH]1)c1ccco1 | 47% | -27% | . | -13% | 0 | 5%
CN(C)/[N+]([O-])=N/Oc1ccc([N+](=O)[O-])cn1 | 31% | . | . | 7% | . | .
COc1ccc(CN2CC[C@H]3C=CC[C@@H](C(=O)Nc4nccs4)[C@H]3C2=O)cc1OC | 8% | . | . | -22% | . | .
COCCOC(=O)C1=C(C)NC(=O)NC1c1ccco1 (centres undefined) | 40µM* | 9% | ? | -31% | 2 | 79µM*
COCCCn1c(-c2ccco2)nc2ccccc2c1=O | 6% | 8% | 34% | 7% | 0 | -5%
